A selection: hits, their analogues and other compounds. The true share with any hit is near 0.41%.
GLA inh pH 4.5 – inhibitors of human alpha-galactosidase A at pH 4.5 | purified enzyme, 4-MU-alpha-Gal fluorescence, pH 4.5 | AID 1467 | 230,000 tested, under 10 active | activity change, negative = inhibition, % at 105 µM;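 further: 0% = full activity with enzyme and -100% = basal without enzyme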
GAA spleen mod – inhibits or activates alpha-glucosidase in human spleen homogenate | Potency, µM (doses to about 79.9 µM), without a hit: top-dose activity change, negative = inhibition, most hits filed as inhibitors | AID 2112 | human spleen homogenate, 4-MU-alpha-glucoside fluorescence | P10253 | 240,000 tested, 0.006% active;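 further: potency means the concentration at half of the fitted maximal effect; 0% = enzyme with vehicle and -100% = no enzyme basal signal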
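Human spleen homogenate (1 ug) incubated with compounds and 1 mM 4-methylumbelliferyl-alpha-D-glucopyranoside in pH 5.0 citrate/phosphate buffer, 37 C, 40 min. Stopped at pH 10; 4-MU fluorescence (Ex 365/Em 440 nm); AC50 by Hill fit.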
GAA inhib – blocks human lysosomal alpha-glucosidase; 200,000 tested, 0.005% active; Potency, µM (series often up to 76.9 µM), inactives show at the highest dose activity change, negative = inhibition, usual class: inhibitors; purified human GAA, 4-MU-alpha-glucoside fluorescence; P10253;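 further: potency means the concentration at half of the fitted maximal effect; plate controls were uninhibited enzyme wells for no effect and no-enzyme background for full effect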
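AC50 values come from Hill fits of compound titrations (up to 77 uM) against 4 nM human enzyme. Substrate 4-methylumbelliferyl-alpha-D-pyranoside at 400 uM, pH 5.0 citrate buffer, 20 min room temperature; fluorescence Ex 365/Em 440 after alkaline stop.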
N370S GC mod – inhibitors or activators of N370S glucocerebrosidase for Gaucher disease; P04062; N370S GC spleen homogenate, 4MU-glucoside fluorescence; Potency, µM (top dose mostly 59.4 µM), for inactives: at the top dose activity change, negative = inhibition, hits mostly inhibitors; 330,000 tested, 0.092% active;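 further: potency means the concentration at half of the fitted maximal effect; 0% = full enzyme activity and -100% = no enzyme basal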
GAA glycogen – GAA glycogen-cleavage inhibition or activation | AID 2100 | P10253 | Potency, µM (highest dose often 76.4 µM), without a hit: top-dose activity change, negative = inhibition, actives largely listed as inhibitors | 300,000 tested, 0.38% active | recombinant GAA, glycogen substrate, Amplex Red glucose oxidase fluorescence;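 further: potency means the concentration at half of the fitted maximal effect; 0% = full enzyme reaction and -100% = no-enzyme basal signal; the screen sought inhibitors and activators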
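Natural-substrate format: glycogen cleavage by 4 nM human enzyme, glucose read by Amplex Red coupling (Ex 573, Em 610 nm). Normalized to enzyme and no-enzyme controls.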
aGal spleen mod – alpha-galactosidase A (human) modulation; P06280; Potency, µM (doses to about 80 µM), without a hit: top-dose activity change, negative = inhibition, usual class: inhibitors; AID 2107; human spleen homogenate, 4MU-alpha-Gal fluorescence, 40 min; 240,000 tested, 0.008% active;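 further: potency means the concentration at half of the fitted maximal effect; 0% = enzyme with vehicle and -100% = no enzyme basal signal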
Target sequence (P06280 32-429 limits assumed): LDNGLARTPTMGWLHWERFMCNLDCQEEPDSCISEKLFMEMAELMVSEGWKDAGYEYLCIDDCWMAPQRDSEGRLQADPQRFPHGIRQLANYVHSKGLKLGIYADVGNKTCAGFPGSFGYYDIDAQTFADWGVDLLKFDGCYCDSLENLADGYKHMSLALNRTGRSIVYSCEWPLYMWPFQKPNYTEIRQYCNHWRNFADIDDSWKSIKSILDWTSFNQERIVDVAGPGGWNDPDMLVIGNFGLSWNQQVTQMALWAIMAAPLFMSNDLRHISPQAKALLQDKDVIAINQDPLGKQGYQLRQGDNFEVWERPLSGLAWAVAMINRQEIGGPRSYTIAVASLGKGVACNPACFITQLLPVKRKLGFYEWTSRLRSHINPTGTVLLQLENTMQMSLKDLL
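Inhibition or activation of alpha-galactosidase in human spleen homogenate is scored by 4-MU fluorescence after 40 min at 37C, pH 5.0, with 1 mM substrate. AC50s come from concentration-response fitted to the Hill equation.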
Numbers without * were called inactive; ? = inconclusive; · = not tested or not shown; [ ] = dose if it differs, or a comment. The call rests on the fitted dose curve; in most records, active means well fitted curve in the direction sought with a large enough effect; inconclusive means small, poorly fitted or top-dose-only effect, or another doubt; inactive means no such curve, though single readings can be large; an effect the other way counts as inactive or inconclusive.

SMILES	GLA inh pH 4.5	GAA spleen mod	GAA inhib	N370S GC mod	GAA glycogen	aGal spleen mod
Cc1cc(=O)n2nc(N(C)CC(=O)NCc3ccccc3C)sc2n1	·	·	·	·	14%[76.3 µM]	·
Cc1cc(C(C#N)c2ccccc2)n2ncnc2n1 (configuration not stated)	2	2%	?	1%	25µM*	8%
CC1(C)C(c2ccco2)=[N+]([O-])C2(CCCCC2=O)N1O (configuration not stated)	-4	7%	-7%	3%	-13%	5%
COc1cc(/C=C/c2cc(C(=O)O)c3ccccc3n2)cc(OC)c1O	0	-14%	-5%	-4%	14µM*	-12%
Cc1ccc(C2C3=C(CC(C)(C)CC3=O)OC3=C2C(=O)CC(C)(C)C3)cc1	-1	-2%	6%	0%	-9%	1%
O=C(O)COc1ccc(/C=N/n2c(COc3ccccc3)nc3ccccc3c2=O)cc1	-8	-3%	0%	0%	16%	-1%
Cc1c(CNCCc2ccc(S(N)(=O)=O)cc2)c(C(=O)O)c(C)n1Cc1ccc(Cl)cc1	·	·	·	·	50µM*	·
O=C(NNC(=O)c1cc(O)c(O)c(O)c1)NC1CCCCC1	10	-10%	-6%	4%	7.9µM*	-2%
Oc1ccc(NC(=S)Nc2ccc(O)cc2)cc1	7	4%	-5%	?	3.1µM*	10%
CCc1nnc(N/N=C/c2c(F)cccc2Cl)n1N	·	·	·	-2%	-9%[76.3 µM]	·
CNc1ncnc2ccc(-c3cccc(OC)c3)cc12	·	-3%	·	8.9µM*	·	-29%
COc1ccc(C2=Nn3c(nnc3-c3ccccc3OC)SC2)c(OC)c1	·	4%	·	-1%	·	15%
Cc1nc2ccccc2nc1N/N=C/c1ccc(O)cc1	-15	2%	·	-27%	25µM*	3%
COc1cccc(Cn2c(=O)c(-c3ccc(Cl)cc3)nc3cnc(OC)nc32)c1	·	-4%	·	14%	·	-19%
CCc1ccccc1NC(=O)C(=O)c1cc(C)n(-c2ccccc2F)c1C	·	·	·	·	2%[76.3 µM]	·
Cc1cc(N/N=C/c2ccc(O)cc2O)nc(N2CCOCC2)n1	-8	-2%	-14%	-11%	16µM*	5%
OCCNc1nc(Nc2ccccc2)nc(Nc2ccccc2)n1	-2	-2%	-2%	11µM*	2%	-1%
COc1ccc(C2Nc3ccccc3-c3nnc(SC)nc3O2)cc1C (configuration not stated)	·	·	·	·	14%[76.3 µM]	·
C#CCOCCOCCOCCNc1nc(N2CCN(C(=O)CCCCCCCCCCNC(=O)[C@H](CO)n3cc(CCCCCN)nn3)CC2)nc(N2CCN(C(=O)CCCCCCCCCCNC(=O)[C@H](CCCN=C(N)N)n3cc(C[C@@H](C)CC)nn3)CC2)n1	·	·	·	13µM*	·	·
COC(=O)C1=C(C)N(Cc2ccc(C)cc2)C(=O)/C1=C\c1cc(OC)c(OC)c(OC)c1	-2	-4%	-2%	-18%	-5%	-4%
N.N.N.N.N.N.N.N.N.N.N.N.N.N.O.O.[Cl-].[Cl-].[Cl-].[Cl-].[Cl-].[Cl-].[Ru].[Ru].[Ru]	-15	2%	·	-1%	·	6%
O=C(Nc1ccc(N2CCOCC2)cc1)NC1CCCCC1	0	-3%	1%	3%	?	-10%
Cc1ccc(/C=N/Nc2nc3ccccc3[nH]2)s1	-7	2%	-6%	-21%	28µM*	5%
COc1cc(/C=N/Nc2ccc(C(=O)O)cc2)ccc1O	-12[21.1 µM]	-4%	-10%	-20%	5.6µM*	-1%

Screening results as filed in PubChem BioAssay.
